# According to PubChem BioAssay AID489017 (The Scripps Research Institute Molecular Screening Center, 2010):
# Unmarked numbers belong to inactive results. The rule behind the calls is not given here.
# Tested on: Potassium Channel [KATP]
# Test: receptor, enzyme and CYP inhibition profiling – biochemical, Ricerca HitProfilingScreen, CYP450, selectivity assay for S1P4 antagonist project, profiling panel (AID 489017)
# Details: Ricerca receptor/enzyme binding panel plus CYP450, at 10 µM, stronger effect = higher value
compound,measurement,value
CCc1cccc(CC)c1NC(=O)c1ccc(-c2cc(Cl)ccc2Cl)o1,inhibition,14%
